Reference: PubChem BioAssay (NCI)
This is part of a sample that, as a whole, favours compounds with a hit. Of some 79,000 tested, about 15% had one in any assay. Activity calls are given as the source filed them. No stated cut-off is given here; in the data, active means growth inhibition above about 70%; inactive means the rest.

Columns and labels:
[1] = NCI Yeast Anticancer Drug Screen. Data for the rad52 strain (AID 147);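 further: 0% = growth of vehicle-treated control cultures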; details: S. cerevisiae rad52 mutant growth inhibition, hits give high values
How it was run: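 Read-out: growth inhibition versus vehicle-treated controls. Cells were a DNA repair-deficient yeast strain treated with compounds.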

[2] = NCI Yeast Anticancer Drug Screen. Data for the rad50EPP+ strain (AID 151);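 further: 0% = growth of vehicle-treated control cultures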; details: S. cerevisiae rad50 mutant strain, hits give high values
How it was run: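 Growth inhibition read against vehicle controls in rad50EPP+ yeast, a strain altered in DNA damage repair, after compound exposure.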

[3] = NCI Yeast Anticancer Drug Screen. Data for the mgt1 strain (AID 153); details: S. cerevisiae mgt1 mutant growth inhibition, hits give high values
How it was run: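 mgt1 yeast grown with test compound; read-out is growth inhibition versus vehicle-treated cultures.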

[4] = NCI Yeast Anticancer Drug Screen. Data for the rad50 strain (AID 155);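 further: 0% = growth of vehicle-only cultures of the same strain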; details: S. cerevisiae rad50 strain growth inhibition, hits give high values
How it was run: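 A DNA repair-deficient yeast mutant serves as the test organism; compound-induced growth inhibition is calculated against vehicle-treated cells.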

[5] = NCI Yeast Anticancer Drug Screen. Data for the mec2-1 strain (AID 157); details: S. cerevisiae mec2-1 strain, hits give high values
How it was run: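 Yeast mec2-1 mutant treated with compound. Readout: growth inhibition vs vehicle controls.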

[6] = NCI Yeast Anticancer Drug Screen. Data for the rad14 strain (AID 159);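 further: 0% = growth of vehicle-treated control cultures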; details: S. cerevisiae rad14 strain growth inhibition, hits give high values
How it was run: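 Vehicle-treated cultures served as the baseline for growth inhibition of a DNA repair-mutant yeast strain exposed to each compound.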

[7] = NCI Yeast Anticancer Drug Screen. Data for the sgs1 mgt1 strain (AID 161);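 further: 0% = growth of cultures given vehicle only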; details: S. cerevisiae sgs1 mgt1 strain, hits give high values
How it was run: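 Read-out: growth inhibition vs vehicle controls. Cells: mutant yeast strain deficient in DNA damage repair.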

[8] = NCI Yeast Anticancer Drug Screen. Data for the CLN2oe strain (AID 163);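 further: 0% = growth of vehicle-only control cultures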; details: S. cerevisiae CLN2oe strain, hits give high values
How it was run: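 Read-out: yeast growth inhibition, expressed relative to vehicle-only controls. The strain bears an engineered cell-cycle alteration.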

[9] = NCI Yeast Anticancer Drug Screen. Data for the cln2 rad14 strain (AID 165);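 further: 0% = growth equal to vehicle treated cultures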; details: S. cerevisiae cln2 rad14 strain, hits give high values
How it was run: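 cln2 rad14 yeast strain; compound exposure; growth inhibition read vs vehicle controls.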

[10] = NCI Yeast Anticancer Drug Screen. Data for the bub3 strain (AID 167); details: S. cerevisiae bub3 mutant strain, hits give high values
How it was run: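 Inhibition values come from growth of compound-treated mutant yeast normalised to vehicle-treated controls.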

[11] = NCI Yeast Anticancer Drug Screen. Data for the wt2 strain (AID 169);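 further: 0% = growth of vehicle-treated yeast cultures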; details: S. cerevisiae wt2 strain growth inhibition, hits give high values
How it was run: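 Read-out: growth inhibition versus vehicle-treated control cultures after compound exposure of the yeast strain.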

[12] = NCI Yeast Anticancer Drug Screen. Data for the mlh1 strain (AID 171);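 further: 0% = growth of vehicle-treated control cultures of the same strain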; details: S. cerevisiae mlh1 strain growth inhibition, hits give high values
How it was run: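 Read-out: growth inhibition versus vehicle controls. Strain: engineered yeast with a defined DNA repair or cell cycle defect, compound-treated.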

[13] = NCI Yeast Anticancer Drug Screen. Data for the sgs1 strain (AID 173);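 further: 0% = growth of vehicle-only control cultures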; details: S. cerevisiae sgs1 mutant, hits give high values
How it was run: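 Read-out: yeast growth inhibition relative to vehicle controls, following compound exposure of a strain with a defined DNA repair/cell cycle alteration.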

[14] = NCI Yeast Anticancer Drug Screen. Data for the mlh1 rad18 strain (AID 175); details: S. cerevisiae mlh1 rad18 strain growth inhibition, hits give high values
How it was run: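 Yeast w/ defined DNA-repair lesions; compound exposure; growth vs vehicle controls → % inhibition.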

[15] = NCI Yeast Anticancer Drug Screen. Data for the rad18 strain (AID 177); details: S. cerevisiae rad18 mutant growth inhibition, hits give high values
How it was run: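 Readout: growth inhibition vs vehicle controls. Cells: genetically altered yeast strain, DNA repair defect.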

[16] = at 5.0 µM (retest, dose inferred, filed as 0.5)
[17] = at 50.0 µM (retest, dose inferred, filed as 5.0)

Measured: growth inhibition

CN(CCc1ccc(Br)cc1)CCN1CCCCC1
active: [1]; at 33.0 µM 81% | [1]; at 100.0 µM 98% | [3]; at 11.0 µM 70% | [3]; at 33.0 µM 94% | [3]; at 100.0 µM 99% | [4]; at 33.0 µM 91% | [4]; [17] 74% | [4]; at 50.0 µM 78.3% | [4]; at 100.0 µM 98% | [5]; at 33.0 µM 74% | [5]; [17] 73% | [5]; at 50.0 µM 86.7% | [5]; at 100.0 µM 99% | [6]; at 33.0 µM 97% | [6]; at 100.0 µM 98% | [7]; [17] 86% | [7]; at 50.0 µM 92.5% | [8]; at 33.0 µM 78% | [8]; at 100.0 µM 98% | [9]; [17] 88% | [9]; at 50.0 µM 83.2% | [10]; at 33.0 µM 94% | [10]; [17] 88% | [10]; at 50.0 µM 91% | [10]; at 100.0 µM 98% | [11]; at 33.0 µM 93% | [11]; at 100.0 µM 99% | [12]; at 33.0 µM 82% | [12]; at 100.0 µM 99% | [13]; at 33.0 µM 96% | [13]; at 100.0 µM 99% | [14]; [17] 86% | [14]; at 50.0 µM 92.5% | [15]; at 33.0 µM 94% | [15]; at 100.0 µM 98%
inactive: [1]; at 1.2 µM 19% | [1]; at 3.7 µM 26% | [1]; at 11.0 µM 51% | [2]; at 1.2 µM -1% | [2]; at 3.7 µM 0% | [2]; at 11.0 µM -1% | [2]; at 33.0 µM 0% | [2]; at 100.0 µM 6% | [3]; at 1.2 µM 7% | [3]; at 3.7 µM 20% | [4]; at 1.2 µM 15% | [4]; at 3.7 µM 18% | [4]; [16] 9% | [4]; at 11.0 µM 38% | [5]; at 1.2 µM 17% | [5]; at 3.7 µM 24% | [5]; [16] 13% | [5]; at 11.0 µM 35% | [6]; at 1.2 µM 31% | [6]; at 3.7 µM 49% | [6]; at 11.0 µM 68% | [7]; [16] 30% | [8]; at 1.2 µM 15% | [8]; at 3.7 µM 26% | [8]; at 11.0 µM 46% | [9]; [16] 55% | [10]; at 1.2 µM 20% | [10]; at 3.7 µM 29% | [10]; [16] 20% | [10]; at 11.0 µM 60% | [11]; at 1.2 µM 8% | [11]; at 3.7 µM 23% | [11]; at 11.0 µM 47% | [12]; at 1.2 µM 11% | [12]; at 3.7 µM 22% | [12]; at 11.0 µM 41% | [13]; at 1.2 µM 16% | [13]; at 3.7 µM 41% | [13]; at 11.0 µM 65% | [14]; [16] 6% | [15]; at 1.2 µM 27% | [15]; at 3.7 µM 53% | [15]; at 11.0 µM 54%

CC1=C[C@H]2O[C@@H]3C[C@H]4OC(=O)/C=C\C=C\C(C(C)O)OCC(O)C(C)CC(=O)OC[C@@]2(C[C@@H]1O)[C@]4(C)[C@@]31CO1 (stereo partly specified)
active: [1]; at 11.0 µM 91% | [1]; at 33.0 µM 97% | [1]; at 100.0 µM 97% | [3]; at 11.0 µM 92% | [3]; at 33.0 µM 97% | [3]; at 100.0 µM 97% | [4]; at 11.0 µM 92% | [4]; at 33.0 µM 97% | [4]; [17] 98% | [4]; at 50.0 µM 91.1% | [4]; at 100.0 µM 97% | [5]; at 11.0 µM 88% | [5]; at 33.0 µM 97% | [5]; [17] 98% | [5]; at 50.0 µM 92.2% | [5]; at 100.0 µM 97% | [6]; at 11.0 µM 93% | [6]; at 33.0 µM 97% | [6]; at 100.0 µM 97% | [7]; at 50.0 µM 92.2% | [8]; at 11.0 µM 91% | [8]; at 33.0 µM 97% | [9]; at 50.0 µM 91.4% | [10]; at 11.0 µM 89% | [10]; at 33.0 µM 97% | [10]; at 50.0 µM 90.8% | [10]; at 100.0 µM 97% | [11]; at 11.0 µM 78% | [11]; at 33.0 µM 98% | [11]; at 100.0 µM 98% | [12]; at 11.0 µM 89% | [12]; at 33.0 µM 97% | [12]; at 100.0 µM 97% | [13]; at 11.0 µM 82% | [13]; at 33.0 µM 94% | [13]; at 100.0 µM 96% | [14]; [17] 98% | [14]; at 50.0 µM 89.7% | [15]; at 11.0 µM 91% | [15]; at 33.0 µM 96% | [15]; at 100.0 µM 96%
inactive: [1]; at 1.2 µM -21% | [1]; at 3.7 µM 2% | [2]; at 1.2 µM -29% | [2]; at 3.7 µM -43% | [2]; at 11.0 µM -31% | [2]; at 33.0 µM -46% | [2]; at 100.0 µM -55% | [3]; at 1.2 µM -54% | [3]; at 3.7 µM -7% | [4]; at 1.2 µM -23% | [4]; at 3.7 µM 17% | [4]; [16] 41% | [5]; at 1.2 µM -60% | [5]; at 3.7 µM -3% | [5]; [16] 40% | [6]; at 1.2 µM -14% | [6]; at 3.7 µM 25% | [7]; [16] 7% | [7]; [17] 12% | [8]; at 1.2 µM 13% | [8]; at 3.7 µM 24% | [8]; at 100.0 µM 18% | [9]; [16] 18% | [9]; [17] -18% | [10]; at 1.2 µM -46% | [10]; at 3.7 µM 4% | [10]; [16] 4% | [10]; [17] -8% | [11]; at 1.2 µM -12% | [11]; at 3.7 µM 8% | [12]; at 1.2 µM -73% | [12]; at 3.7 µM 3% | [13]; at 1.2 µM -42% | [13]; at 3.7 µM -17% | [14]; [16] 68% | [15]; at 1.2 µM -64% | [15]; at 3.7 µM -15%
